Sampled rows, rich in hits. Any-hit rate of the full collection: about 28%.
Plk1 PBD FP = Plk1 polo box domain binding inhibitors, primary screen, biochemical, fluorescence polarization | Plk1 PBD phosphopeptide binding | inhibition, %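 (tested at about 20 µM)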 | Serine/threonine-protein kinase PLK1 (Homo sapiens), P53350 | 97,000 tested, 0.13% active; in the data active = inhibition above about 34%, passing the limit was not always enough
CYP2C19 inhib = blockers of cytochrome P450 2C19 activity – biochemical, luminescence, ADME assay, primary screen; P33261; CYP2C19 Supersomes, luciferin-H EGE luminescence, 30 min; inhibition, % at 5 µM; 96,000 tested, 21% active;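 active = CYP2C19 inhibition above a set limit at 5 µM in the primary screen, cut at about 50% in these data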;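 note: plate controls were negative control wells for no effect and 2.5 mM tranylcypromine positive control for full effect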
CYP2C9 act = human CYP2C9 activators, primary screen, biochemical, luminescence. Cytochrome P450 2C9 (Homo sapiens), P11712. recombinant CYP2C9, luciferin-H conversion; hits give high values; factor 1 = untreated enzyme, 0 = blocked. activation factor at 5 µM. 96,000 tested, 1.4% active. AID 1024, 2008;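 active = activation factor of 2 or more for CYP2C9 at a 5 µM dose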;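 note: 0 = sulfaphenazole-blocked wells and 1 = vehicle-only wells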
Target sequence (P11712 whole entry, looked up): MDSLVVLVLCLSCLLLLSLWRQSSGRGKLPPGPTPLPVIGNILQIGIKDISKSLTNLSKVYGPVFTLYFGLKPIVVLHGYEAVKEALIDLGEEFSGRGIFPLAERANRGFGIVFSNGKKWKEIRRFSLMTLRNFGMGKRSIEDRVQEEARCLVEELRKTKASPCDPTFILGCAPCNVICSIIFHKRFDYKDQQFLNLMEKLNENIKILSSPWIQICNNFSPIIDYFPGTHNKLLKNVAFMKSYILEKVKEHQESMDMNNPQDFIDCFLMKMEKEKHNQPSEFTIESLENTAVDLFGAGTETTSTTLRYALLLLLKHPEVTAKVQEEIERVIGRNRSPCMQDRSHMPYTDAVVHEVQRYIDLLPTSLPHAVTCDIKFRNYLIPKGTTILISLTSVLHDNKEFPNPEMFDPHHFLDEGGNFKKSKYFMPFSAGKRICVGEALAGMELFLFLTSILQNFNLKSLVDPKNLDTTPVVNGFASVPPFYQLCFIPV
PLK1 inh = human PLK1 kinase inhibitors, primary screen, biochemical, TR-FRET. Serine/threonine-protein kinase PLK1 (Homo sapiens), P53350. recombinant PLK1 kinase, TR-FRET peptide phosphorylation. inhibition, % at 10 µM. 97,000 tested, 0.53% active;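 active = inhibition of 50% or more in the single-concentration screen; inactive = inhibition below 50%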;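 note: 0% = DMSO max control and 100% = H-89 dihydrochloride min control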
CYP2C9 inh = blockers of cytochrome P450 2C9 activity – biochemical, luminescence, ADME assay, primary screen; P11712; inhibition, % at 5 µM; 96,000 tested, 20% active; CYP2C9 Supersomes, luciferin-H conversion;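 active = blocking of liver enzyme CYP2C9 beyond about 50% at 5 µM, limit read from the data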
CYP2C19 activ = human CYP2C19 activators, primary screen, biochemical, luminescence; Cytochrome P450 2C19 (Homo sapiens), P33261; recombinant CYP2C19, luciferin-H EGE luminescence; hits give high values; 0 = fully inhibited enzyme, 1 = untreated enzyme; activation factor at 5 µM; 96,000 tested, under 10 active; AID 1025, 2008;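 active = activation factor of at least 2 at 5 µM in the primary screen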;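 note: 0 = wells with 2.5 mM tranylcypromine and 1 = vehicle-only wells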
* marks the source's active call; other numbers are inactive results; . = not tested or not shown.

SMILES	Plk1 PBD FP	CYP2C19 inhib	CYP2C9 act	PLK1 inh	CYP2C9 inh	CYP2C19 activ
Clc1ccc(SCc2cn3ccsc3n2)cc1	25.2	52.7*	1.2	1.5	-20.3	0.5
Cc1coc(C)c1C(=O)CC1(O)C(=O)Nc2cc(Cl)cc(Cl)c21 (stereo not given)	-4.6	59.1*	0.5	-5.6	49.5	0.4
O=C(NC(=O)N1CCN(c2ccccc2)CC1)c1ccc(Cl)cc1	-12.4	.	.	-12.3	.	.
COc1ccc(CN(C2CCCC2)S(=O)(=O)c2ccc(-n3cnnn3)c(OC)c2)cc1OC	7.6	46.2	0.5	-12.0	46.0	0.5
COc1ccc(CCNC(=O)c2cc3c(=O)n4cccc(C)c4nc3n(Cc3ccncc3)c2=N)cc1	.	90.4*	0.1	.	87.3*	0.1
CC1CC(N(C(=O)c2ccco2)c2ccccc2)c2ccccc2N1 (stereo not given)	-3.0	84.5*	0	-0.1	96.0*	0.2
CCOC(=O)C1CCN(S(=O)(=O)c2cccc(-c3cn4cc(Cl)ccc4n3)c2)CC1	-2.3	76.3*	0.3	-8.4	67.4*	0.2
COc1cc(C(=O)N2CCN(C(=O)CC(C)C)CC2)cc(OC)c1OC	-0.5	11.8	1	-15.0	-1.5	0.9
CC(C)CCNC(=O)NC(=O)Cn1cc(C(F)(F)F)ccc1=O	-28.4	38.4	0.7	-0.1	34.6	0.6
O=C(O)c1cc([N+](=O)[O-])ccc1C(=O)Nc1ccccc1	21.0	4.2	1.1	-12.0	-9.6	1
Cc1cc(C)cc(OCC(=O)Nc2cccc(-c3nnc(-c4ccco4)o3)c2)c1	11.4	67.2*	0.2	-2.6	79.6*	0.3
C[C@H](N)c1nnc(SCC(=O)c2ccc(Cl)cc2)o1	-14.2	34.8	0.9	-9.9	6.6	0.7
Cc1noc(C)c1Cc1c(Cl)cccc1Cl	18.3	47.2	0.9	-5.4	5.2	0.5
CC(=O)Nc1sc2c(c1C#N)CCCC2	-0.2	-3.1	1	-5.3	0.0	1
CCOC(=O)c1ccc(NS(=O)(=O)c2cnc[nH]2)cc1	.	28.3	0	.	98.4*	0.7
O=C(CSc1nnc2scc(-c3ccccc3)n12)Nc1nsc(-c2ccc(Cl)cc2)n1	-4.0	.	.	-9.9	.	.
CCCCCCCCOC(=O)CCn1[nH]c(=O)c2ccccc2c1=O	8.3	61.2*	0.3	-9.7	66.0*	0.4
O=C(Cc1ccc(Cl)cc1)Nc1ccccc1CO	1.1	55.0*	0.9	-7.7	6.4	0.4
O=c1c2c3nc4ccccc4nc3n(Cc3ccccc3)c2ncn1Cc1ccco1	-4.4	14.4	0.4	-2.0	60.9*	0.9
COc1ccc(S(=O)(=O)N(CC(=O)N2CCN(C)CC2)c2ccccc2)cc1OC	12.4	-5.0	1.2	-9.0	-21.4	1.1
COc1ccc(N2CCN(C(=O)c3ccc(NS(=O)(=O)c4ccc(F)cc4)cc3)CC2)cc1	19.2	23.7	0.1	-24.9	90.6*	0.8
CCN1CCN(CC(=O)c2c[nH]c3ccc(C)cc23)CC1	7.2	-19.1	0.5	-6.3	50.9*	1.2
CCOC(=O)c1cc(CNC(=O)c2c(C)oc3c2CCCC3)c(C)o1	2.2	16.2	0.8	-4.9	17.5	0.8
COc1ccc2c(c1)CCc1c(C(=O)N3CCCCCC3)noc1-2	2.0	23.9	0.8	0.4	16.2	0.8
CC(C)(C)c1cc(C(c2cccnc2)N2CCN(CCO)CC2)cc(C(C)(C)C)c1O (stereo not given)	-18.0	79.9*	0	-12.4	96.0*	0.2
SMILES	Plk1 PBD FP	CYP2C19 inhib	CYP2C9 act	PLK1 inh	CYP2C9 inh	CYP2C19 activ
COc1ccc(NC(=O)CC#N)cc1OC	38.9	-6.3	1	-6.8	-1.5	1.1
c1ccc(OCCCc2nc(-c3ccncc3)no2)cc1	14.4	97.7*	0.1	9.9	89.5*	0
O=C(CSc1nc2ccccc2c(=O)n1-c1ccccc1)N1CCN(CCO)CC1	-3.2	7.4	0.9	3.2	12.5	0.9
O=C(NNC(=S)Nc1ccccc1)c1cccc(Br)c1	2.5	66.2*	0.4	-5.7	62.2*	0.3
NC(=O)Cn1c(=O)n(Cc2ccco2)c(=O)c2c3c(sc21)CCCCC3	-1.2	20.8	0.8	-8.6	18.2	0.8
COc1ccc(S(=O)(=O)CCC(=O)Nc2ccc(OC)cc2OC)cc1	-2.7	.	.	-10.3	.	.
O=C(CNc1ccc(C(F)(F)F)cc1[N+](=O)[O-])OCC(=O)c1ccccc1	0.2	38.8	0.4	2.3	55.1*	0.6
Cc1ccc(N(C(=O)Cc2c[nH]c3ccccc23)C(C(=O)NC2CCCCC2)c2ccco2)cc1 (stereo not given)	11.8	84.2*	0.1	-5.5	94.0*	0.2
O=C(COc1cccc2ccccc12)N1CCN(c2ccccn2)CC1	-20.5	95.3*	2.3*	-9.5	-125.4	0
Cc1ccc(C(=O)OCC(=O)Nc2ccc3c(c2)OCO3)o1	-19.1	.	.	-7.7	.	.
O=C(COc1ccc(Cl)cc1Cl)N(Cc1ccco1)C1CCS(=O)(=O)C1 (stereo not given)	0.8	30.6	0.7	-7.5	27.5	0.7
O=S(=O)(Nc1ccc(O)c(Sc2nc3ccccc3s2)c1)c1ccc(Cl)cc1	34.1	-0.6	0.9	1.4	14.4	1
CCn1c(-c2ccccc2)ccc(C#N)c1=O	3.7	39.4	0.6	-2.9	44.2	0.6
COCCCNC(=O)CN1CCN(Cc2ccc(Cl)cc2)C1=O	23.9	5.0	1.1	12.2	-9.1	0.9
COc1ccc2oc(C(F)(F)C(F)F)cc(=O)c2c1	9.5	54.3*	0.7	-11.3	32.8	0.5
COC(=O)c1sccc1NC(=O)C12CC3CC(CC(C3)C1)C2	-13.0	.	.	-5.7	.	.
Cc1ccccc1OCC1Cc2c(nc(N)c(C#N)c2N)O1 (stereo not given)	-12.9	42.3	1	11.5	-4.4	0.6
C/C(NCC(C)(C)CN(C)C)=C(/C#N)C(=O)NCc1ccccc1	-22.0	10.8	0.9	-4.2	7.8	0.9
